# Source: PubChem BioAssay (NCATS)
# Results filed as inconclusive are left out. Active and inactive are the calls of the source. Unless noted, calls follow the shape of the dose curve; as a rule, active = well fitted curve in the direction sought with a large enough effect; inconclusive = small, poorly fitted or top-dose-only effect, or another doubt; inactive = no such curve, though single readings can be large; an effect the other way counts as inactive or inconclusive.
# Experiments:
# [1] = Cytotoxicity counterscreen for NFkB agonists and antagonists (AID 624476); conditions: NFkB reporter cell line viability counterscreen; series mostly up to 46.1 µM; also: potency is read from the fitted curve at half-maximal effect
# [2] = qHTS Assay for Identification of Small Molecule Agonists for NFkB Signaling Pathway. (AID 624478); conditions: NFkB pathway reporter cell assay, agonist mode, cells co-stimulated with 10 pM TNF alpha; series mostly up to 46.1 µM;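 also: compounds tested together with TNF alpha at its EC50 of 10 pM; 0% is about no effect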
# Procedure, shortened: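 Cells carrying an NFkB response element-driven beta-lactamase gene are co-treated with compound and 10 pM TNF alpha for 5 h, and reporter activity is then read as 460 and 530 nm fluorescence.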
# [3] = qHTS Assay for Identification of Small Molecule Antagonists for NFkB Signaling Pathway. (AID 624479; calls by dose curve; also: potency is read from the fitted curve at half-maximal effect); conditions: NFkB pathway reporter cell assay, antagonist mode; series mostly up to 38.3 µM
# [4] = Cell Proliferation Assay against the TMD8 Cell Line (AID 651645); conditions: TMD8 DLBCL cell line proliferation/viability; at 46.1 µM (top of the series);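 also: cells exposed to compound for 48 h before reading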
# Procedure, shortened: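 TMD8 ABC DLBCL cells, 500 per well in phenol red-free RPMI with 5% FBS, were treated with compound by pin transfer and incubated 48 hours at 37C, 5% CO2. Viability was read by CellTiter-Glo luminescence, normalised to DMSO (100%) and 9.2 uM bortezomib (0%).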
# [5] = Cell Proliferation Assay against the HBL1 Cell Line (AID 651646); conditions: HBL1 DLBCL cells; at 46.1 µM (top of the series);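 also: cells exposed to compound for 48 h before reading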
# Procedure, shortened: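 Luminescent ATP read-out (CellTiter-Glo) after 48 h compound exposure of HBL1 cells at 37 °C; percent activity was scaled between DMSO as 100% and 9.2 uM bortezomib (final) as 0%.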
# [6] = Cell Proliferation Assay against the TMD8 Cell Line (Caspase readout at 8 hrs) (AID 651713); conditions: TMD8 lymphoma cells, caspase activation luminescence; series mostly up to 46.1 µM; also: potency is read from the fitted curve at half-maximal effect
# Procedure, shortened: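 Percent activity derived from Caspase-Glo signal, DMSO set to 0% and bortezomib (9.2 uM final) to 100%. TMD8 cells were exposed to compound for 8 h in RPMI with 5% FBS.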
# [7] = Cell Proliferation Assay against the TMD8 Cell Line (Caspase readout at 16 hrs) (AID 651712); conditions: TMD8 lymphoma cells, caspase activation luminescence; series mostly up to 46.1 µM; also: potency is read from the fitted curve at half-maximal effect
# Procedure, shortened: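 Apoptotic response of TMD8 cells was judged from caspase 3/7 activation following a 16 hour compound incubation at 37 °C. Luminescent signal was converted to percent activity, with DMSO set as 0% and 9.2 uM final bortezomib as 100%.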
SMILES,Potency [1],outcome [2],Potency [3],viability (% of control) [4],"viability, percent of control [5]",Potency [6],Potency [7]
CC(C)CC(=O)Nc1n[nH]c2c1CN(C(=O)C1CCN(C)CC1)C2(C)C,2.35 µM (active),inactive,0.266 µM (active),4.73%,49.6%,2.35 µM (active),
Cc1cn(-c2cc(NC(=O)c3ccc(C)c(Nc4nccc(-c5cccnc5)n4)c3)cc(C(F)(F)F)c2)cn1,9.35 µM (active),inactive,2.11 µM (active),17.5%,14.5%,inactive,
CN1CCC(CNc2ccc3ncc(-c4cccc(OC(F)(F)F)c4)n3n2)CC1,26.4 µM (active),inactive,23.7 µM (active),4.73%,3.91%,23.5 µM (active),
COc1ccc2c(c1)CC[C@@H](CN(C)CC(=O)O)[C@H]2c1ccccc1,inactive,inactive,inactive,118%,98.5%,inactive,inactive
CCN1CCN(CC(=O)Nc2ccc(-c3cccc4c(=O)cc(N5CCOCC5)oc34)c3sc4ccccc4c23)CC1,5.9 µM (active),inactive,13.3 µM (active),0.621%,0.638%,20.9 µM (active),0.469 µM (active)
COc1cccc2nc(-c3cccs3)nc(NN3C(=O)C=C(C)C3=O)c12,inactive,inactive,0.841 µM (active),3.01%,3.09%,0.166 µM (active),
CC1(C)CCC(c2ccc(Cl)cc2)=C(CN2CCN(c3ccc(C(=O)NS(=O)(=O)c4ccc(N[C@H](CCN5CCOCC5)CSc5ccccc5)c(S(=O)(=O)C(F)(F)F)c4)cc3)CC2)C1,4.18 µM (active),inactive,14.9 µM (active),1.35%,3.35%,29.6 µM (active),
CC(C)(O)CCc1ccc(OCc2cc(-c3cccc(OC(F)F)c3)c3ncccc3c2)cc1,inactive,inactive,23.7 µM (active),60.9%,7.17%,inactive,
Cc1ccc(C(=O)Nc2cccc(C(F)(F)F)c2)cc1-c1ccc2nc(NCCN3CCOCC3)ncc2c1,20.9 µM (active),inactive,4.73 µM (active),0.164%,0.88%,20.9 µM (active),
CC(NCc1ccc2c(c1)nc(NC(=O)c1ccc(-c3cn[nH]c3)s1)n2CC(C)(C)O)C(C)(C)C (configuration not stated),0.332 µM (active),inactive,0.0266 µM (active),1.7%,1.76%,0.332 µM (active),
C[C@@]12O[C@@H](C[C@]1(O)CO)n1c3ccccc3c3c4c(c5c6ccccc6n2c5c31)CNC4=O,3.32 µM (active),inactive,,1.51%,3.21%,,
COc1cc2ncn(-c3cc(OCc4ccccc4C(F)(F)F)c(C(N)=O)s3)c2cc1OC,inactive,inactive,inactive,37.6%,41.7%,inactive,
CCOc1cc2ncc(C#N)c(Nc3ccc(F)c(Cl)c3)c2cc1NC(=O)C=CCN(C)C,20.9 µM (active),inactive,11.9 µM (active),-0.0881%,2.39%,16.6 µM (active),
C=CCn1c(=O)c2cnc(Nc3ccc(N4CCN(C)CC4)cc3)nc2n1-c1cccc(C(C)(C)O)n1,1.66 µM (active),inactive,,11.5%,31.1%,,
COc1ccc(CC2SC(=O)NC2=O)cc1C(=O)NCc1ccc(C(F)(F)F)cc1 (configuration not stated),inactive,inactive,inactive,71.9%,66%,inactive,
CCC[C@H](NC(=O)C(C#N)=Cc1cccc(Br)n1)c1ccccc1,2.96 µM (active),inactive,2.11 µM (active),3.01%,2.62%,1.87 µM (active),
CN(c1ncccc1CNc1nc(Nc2ccc3c(c2)CC(=O)N3)ncc1C(F)(F)F)S(C)(=O)=O,10.5 µM (active),inactive,1.49 µM (active),-0.0421%,40.9%,8.33 µM (active),
COCCn1c2c([n+](Cc3cnccn3)c1C)C(=O)c1ccccc1C2=O,0.0118 µM (active),inactive,,1.68%,1.98%,,inactive
CC(C)(C)OC(=O)Nc1ccc(-c2cc(C(=O)NCCCCCCC(=O)NO)no2)cc1,,inactive,inactive,2.43%,3.39%,,1.32 µM (active)
C=CC(=O)Nc1cc2c(Nc3ccc(F)c(Cl)c3)ncnc2cc1OCCCN1CCOCC1,23.5 µM (active),,16.8 µM (active),0.581%,0.769%,14.8 µM (active),
Cn1cc(-c2[nH]c3cc(NC(=O)[C@H](N)C4CCCCC4)cc4c3c2C=NNC4=O)cn1,,inactive,inactive,2.55%,21.5%,,0.166 µM (active)
CCCCc1nc2cc(C=CC(=O)NO)ccc2n1CCN(CC)CC,14.8 µM (active),inactive,,1.77%,1.9%,inactive,0.332 µM (active)
Cn1c(=O)n(-c2ccc(C(C)(C)C#N)cc2)c2c3cc(-c4cnc5ccccc5c4)ccc3ncc21,,inactive,inactive,10.6%,38.2%,,20.9 µM (active)
Cc1ccc(C(N)=O)cc1Nc1nccc(-c2cn(C(C)C)c3cnccc23)n1,,inactive,0.421 µM (active),5.31%,14.4%,14.8 µM (active),2.64 µM (active)
C=C1C(=CC=C2CCC[C@]3(C)[C@@H]([C@H](C)C=C[C@H](C)C(C)C)CC[C@@H]23)C[C@@H](O)C[C@@H]1O,,inactive,21.1 µM (active),,,,
c1ccc2c(CCNc3ccc(Nc4ccncc4)cc3)c[nH]c2c1,inactive,,10.6 µM (active),3.66%,22.1%,,23.5 µM (active)

SMILES,Potency [1],outcome [2],Potency [3],viability (% of control) [4],"viability, percent of control [5]",Potency [6],Potency [7]
Cc1[nH]c2ccccc2c1CCNCc1ccc(C=CC(=O)NO)cc1,0.332 µM (active),inactive,,1.52%,-0.0299%,,0.0332 µM (active)
CS(=O)(=O)N1CCN(Cc2cc3nc(-c4cccc5[nH]ncc45)nc(N4CCOCC4)c3s2)CC1,,inactive,,,,,
COc1cc(OC2CCN(C)CC2)ccc1Nc1ncc2c(n1)n(C1CCCC1)c(=O)n2C,inactive,inactive,,56.7%,38.2%,10.5 µM (active),
Clc1ccc2ncc(-c3cccc(NC4CNC4)n3)n2c1,,inactive,6.68 µM (active),1.46%,34.2%,,
CC(=O)c1c(C)c2cnc(Nc3ccc(N4CCNCC4)cn3)nc2n(C2CCCC2)c1=O,,inactive,16.8 µM (active),0.508%,1.52%,33.2 µM (active),18.7 µM (active)
COc1ccc(OC)c(-c2nnc3ccc(-c4ccc(OC)c(O[C@@H]5CCOC5)c4)nn23)c1,inactive,inactive,,15.1%,42.3%,,20.9 µM (active)
Nc1nccc(Oc2ccc(NC(=O)c3c[nH]cc(-c4ccc(F)cc4)c3=O)cc2F)c1Cl,18.7 µM (active),,5.95 µM (active),4.79%,14.4%,inactive,inactive
CCCCCN(CCC12CC3CC(CC(C3)C1)C2)C(=O)NCCCc1ccncc1,23.5 µM (active),,21.1 µM (active),1.96%,1.97%,23.5 µM (active),
O=C(Nc1cc(C(F)(F)F)cc(C(F)(F)F)c1)c1cc(Cl)ccc1O,0.235 µM (active),inactive,,1.86%,12.7%,,0.296 µM (active)
CN1CCN(c2cc(C(=O)Nc3ccc4c(c3)-c3c(c(C(N)=O)nn3-c3ccc(F)cc3)CC4)c(Cl)cn2)CC1,inactive,inactive,,0.112%,0.345%,33.2 µM (active),
O=C(c1ccc(Nc2nccc(-c3cc4ccccc4s3)n2)cc1)N1CCC(N2CCCC2)CC1,,inactive,0.266 µM (active),0.477%,0.745%,,inactive
Cc1nc2cnc3ccc(C#Cc4cccnc4)cc3c2n1-c1ccc(C(C)(C)C#N)cc1,inactive,inactive,,0.22%,0.379%,26.4 µM (active),
COc1cc(C(C)C)c2c(c1)S(=O)(=O)N(COc1cc(=O)n3cccc(OCCN4CCCCC4)c3n1)C2=O,,inactive,14.9 µM (active),0.892%,1.12%,,inactive
COc1cc2nccc(Oc3ccc(NC(=O)C4(C(=O)Nc5ccc(F)cc5)CC4)cc3)c2cc1OC,,inactive,16.8 µM (active),18.7%,3.78%,,26.4 µM (active)
NC(=O)c1c(OCc2c(F)cc(Br)cc2F)nsc1NC(=O)NCCCCN1CCCC1,inactive,inactive,,8.16%,4.14%,,inactive
CC1=C(CO)C(=O)O[C@@H]([C@@H](C)[C@H]2CC[C@H]3[C@@H]4C[C@H]5O[C@]56[C@@H](O)C=CC(=O)[C@]6(C)[C@@H]4CC[C@]23C)C1,3.32 µM (active),,1.49 µM (active),0.616%,1.69%,inactive,inactive
COC(=O)c1ccc2c(C(=Nc3ccc(N(C)C(=O)CN4CCN(C)CC4)cc3)c3ccccc3)c(O)[nH]c2c1,23.5 µM (active),inactive,,1.41%,2.34%,26.4 µM (active),0.469 µM (active)
Cc1ccc(C(=O)Nc2ccc(CN3CCN(C)CC3)c(C(F)(F)F)c2)cc1C#Cc1cnc2cccnn12,20.9 µM (active),,2.66 µM (active),1.83%,2.46%,23.5 µM (active),0.662 µM (active)
C=CC(=O)Nc1cc2c(Nc3ccc(F)c(Cl)c3)ncnc2cc1C#CC(C)(C)N1CCN(C)CC1,7.43 µM (active),,4.73 µM (active),-0.868%,0.0807%,5.26 µM (active),
C=C1C(=CC=C2CCCC3(C)[C@@H]([C@H](C)C=CC=CC(O)(CC)CC)CC[C@@H]23)C[C@@H](O)C[C@@H]1O (some centres not stated),23.5 µM (active),,16.8 µM (active),3.4%,2.25%,,
C[C@@H](Oc1cc(-c2cnn(C3CCNCC3)c2)cnc1N)c1c(Cl)ccc(F)c1Cl,inactive,inactive,,2.18%,-0.628%,26.4 µM (active),
N#CCNC(=O)c1ccc(-c2ccnc(Nc3ccc(N4CCOCC4)cc3)n2)cc1,,inactive,0.668 µM (active),7.51%,25.4%,,5.26 µM (active)
O=C(O)c1ccc2c(c1)nc(Nc1cccc(Cl)c1)c1ccncc12,,inactive,0.298 µM (active),0.231%,32.2%,inactive,
COc1cc2c(Oc3ccc4[nH]c(C)cc4c3F)ncnc2cc1OCCCN1CCCC1,,inactive,,1.51%,1.27%,,
Cc1cc(Nc2cc(NC(=O)c3c(Cl)cccc3Cl)ccn2)nc(N)n1,,inactive,0.266 µM (active),2.69%,31.3%,29.6 µM (active),18.7 µM (active)
